In PubChem BioAssay:
For some assays here: Potency and affinity values are given separately. The source made the active and inactive calls. Unless noted, no rule for the calls is given here.

What was measured:
[1] = antimalarial activity against Dd2 strain (AID 2302;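 active = growth inhibition above 50% at the single 2 µM test dose, taken to imply half-maximal potency below 2 µM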;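 also: 0% = DMSO untreated growth and 100% = chloroquine plus artemisinin killed control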); conditions: P. falciparum Dd2 in RBCs, LDH growth readout, 72 h; at 2 µM; stronger effect = higher value
[2] = HepG2 cytotoxicity, primary screen, cytotoxicity control for P. falciparum antimalarial project, cell-based, ATP luminescence (AID 2303;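 active = inhibition above 50%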;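 also: 0% = DMSO wells and 100% = digitonin-killed cells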); conditions: HepG2 viability, 24-48 h, at 10 µM, stronger effect = higher value
[3] = target: L-lactate dehydrogenase (Plasmodium falciparum (isolate CDC / Honduras)) (UniProt Q27743); test: PfLDH activity inhibition – cell lysate, 3D7 strain, counter-screen for P. falciparum growth inhibition project (AID 2304);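 also: 0% = vehicle and 100% = reference inhibitor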; conditions: P. falciparum 3D7 crude extract, LDH APAD/NBT absorbance; at 2 µM; stronger effect = higher value
[4] = inhibition of 3D7 malaria parasite growth – strain 3D7 (AID 2306);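 also: 0% = DMSO wells and 100% = chloroquine plus artemisinin control wells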; conditions: P. falciparum 3D7 erythrocytic growth, LDH absorbance, 72 h; at 2 µM; stronger effect = higher value
[5] = target: Calcium-dependent protein kinase 1 (Plasmodium falciparum (isolate 3D7)) (UniProt P62344); test: PfCDPK1 kinase inhibitors, biochemical, TCAMS library (AID 1159585; cut-off not given, nearly all actives have IC50 up to about 0.98 µM;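 also: inhibitors leave more ATP so luminescence rises with inhibition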); conditions: recombinant PfCDPK1, Kinase-Glo ATP depletion luminescence
[6] = target: Plasmodium falciparum protein kinase 6 (PK6, PF3D7_1337100) (UniProt Q8IDW1); test: PfPK6 kinase inhibitors, biochemical, TCAMS library (AID 1159586); conditions: recombinant PfPK6, Kinase-Glo ATP depletion luminescence
[7] = target: Protein kinase 7 (PK7), Plasmodium falciparum 3D7 (PF3D7_0213400) (UniProt Q7YTF7); test: inhibition of Plasmodium PK7 catalytic activity – biochemical, TCAMS antimalarial set, Kinase-Glo luminescence (AID 1159587); conditions: recombinant PfPK7, Kinase-Glo ATP depletion luminescence
[8] = target: Calcium-dependent protein kinase 4 (Plasmodium falciparum (isolate 3D7)) (UniProt Q8IBS5); test: PfCDPK4 kinase inhibitors, biochemical, TCAMS library (AID 1159588; cut-off not given, nearly all actives have IC50 up to about 0.91 µM); conditions: recombinant PfCDPK4, Kinase-Glo ATP depletion luminescence
Sequence of Calcium-dependent protein kinase 4 (Plasmodium falciparum (isolate 3D7)) (Q8IBS5 whole entry, looked up): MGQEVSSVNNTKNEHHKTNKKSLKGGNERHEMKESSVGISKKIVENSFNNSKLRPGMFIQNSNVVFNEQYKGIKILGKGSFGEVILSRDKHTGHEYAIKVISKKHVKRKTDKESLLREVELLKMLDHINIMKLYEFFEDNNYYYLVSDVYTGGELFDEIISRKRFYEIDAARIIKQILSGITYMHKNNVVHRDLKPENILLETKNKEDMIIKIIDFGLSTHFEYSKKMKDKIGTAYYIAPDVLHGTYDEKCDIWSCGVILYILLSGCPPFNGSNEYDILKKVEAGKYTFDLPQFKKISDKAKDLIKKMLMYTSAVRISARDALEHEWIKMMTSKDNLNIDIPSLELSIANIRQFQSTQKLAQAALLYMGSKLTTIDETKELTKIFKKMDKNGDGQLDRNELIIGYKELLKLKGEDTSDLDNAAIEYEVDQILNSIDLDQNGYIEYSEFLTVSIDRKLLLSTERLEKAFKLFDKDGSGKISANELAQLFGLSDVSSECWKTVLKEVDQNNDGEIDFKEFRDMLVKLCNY

Sequence of Plasmodium falciparum protein kinase 6 (PK6, PF3D7_1337100) (Q8IDW1 1-305): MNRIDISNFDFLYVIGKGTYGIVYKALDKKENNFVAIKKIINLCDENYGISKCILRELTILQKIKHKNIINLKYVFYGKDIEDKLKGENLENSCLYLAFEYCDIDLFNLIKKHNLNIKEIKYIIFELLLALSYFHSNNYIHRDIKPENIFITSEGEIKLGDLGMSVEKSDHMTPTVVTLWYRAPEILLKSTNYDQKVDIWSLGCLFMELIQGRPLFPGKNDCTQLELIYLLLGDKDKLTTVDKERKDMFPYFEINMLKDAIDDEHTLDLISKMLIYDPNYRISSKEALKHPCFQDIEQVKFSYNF
Sequence of Calcium-dependent protein kinase 1 (Plasmodium falciparum (isolate 3D7)) (P62344 whole entry, looked up): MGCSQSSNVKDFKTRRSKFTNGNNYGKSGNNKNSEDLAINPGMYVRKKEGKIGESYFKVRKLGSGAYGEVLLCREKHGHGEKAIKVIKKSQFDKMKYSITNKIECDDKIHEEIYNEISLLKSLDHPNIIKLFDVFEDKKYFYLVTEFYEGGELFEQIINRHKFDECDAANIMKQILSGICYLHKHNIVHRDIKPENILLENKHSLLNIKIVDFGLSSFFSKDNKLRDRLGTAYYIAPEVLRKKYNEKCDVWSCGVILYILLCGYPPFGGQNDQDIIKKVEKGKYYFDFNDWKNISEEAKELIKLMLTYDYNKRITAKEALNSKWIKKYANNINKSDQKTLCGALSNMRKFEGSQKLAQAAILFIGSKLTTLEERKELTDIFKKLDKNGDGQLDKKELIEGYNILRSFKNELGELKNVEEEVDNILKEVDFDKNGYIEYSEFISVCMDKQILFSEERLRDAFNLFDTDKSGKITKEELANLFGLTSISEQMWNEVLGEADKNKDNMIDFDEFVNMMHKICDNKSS
Sequence of Protein kinase 7 (PK7), Plasmodium falciparum 3D7 (PF3D7_0213400) (Q7YTF7 1-343): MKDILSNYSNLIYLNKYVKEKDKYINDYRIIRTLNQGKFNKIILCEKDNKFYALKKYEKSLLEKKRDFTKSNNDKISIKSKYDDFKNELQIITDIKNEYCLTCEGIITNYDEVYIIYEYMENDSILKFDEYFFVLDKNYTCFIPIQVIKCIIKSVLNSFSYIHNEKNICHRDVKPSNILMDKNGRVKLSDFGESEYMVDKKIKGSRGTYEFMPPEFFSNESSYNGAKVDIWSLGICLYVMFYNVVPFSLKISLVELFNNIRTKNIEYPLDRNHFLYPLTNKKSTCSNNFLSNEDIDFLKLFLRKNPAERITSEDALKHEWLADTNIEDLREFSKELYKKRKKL
Sequence of L-lactate dehydrogenase (Plasmodium falciparum (isolate CDC / Honduras)) (Q27743 whole entry, looked up): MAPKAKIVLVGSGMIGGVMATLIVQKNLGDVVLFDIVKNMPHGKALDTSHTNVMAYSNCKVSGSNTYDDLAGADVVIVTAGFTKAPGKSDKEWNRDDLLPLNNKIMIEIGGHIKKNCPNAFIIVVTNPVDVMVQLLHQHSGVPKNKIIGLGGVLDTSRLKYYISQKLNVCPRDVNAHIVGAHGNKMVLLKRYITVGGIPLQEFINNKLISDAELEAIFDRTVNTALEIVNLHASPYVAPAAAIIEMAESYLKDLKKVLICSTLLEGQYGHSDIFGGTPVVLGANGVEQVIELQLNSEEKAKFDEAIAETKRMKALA

COC(=O)c1ccc(CN2CCC(N(Cc3cccc(Oc4ccccc4)c3)S(=O)(=O)c3ccc(NC(C)=O)cc3)CC2)cc1
inactive: inhibition [2] -1% | inhibition [3] -6% | outcome [5] | outcome [6] | outcome [7] | outcome [8]
active: growth inhibition [1] 86% | growth inhibition [4] 82%

CN1CCC(NCc2ccc(-c3ccc(C(F)(F)F)cc3)cc2)CC1
active: growth inhibition [1] 71% | inhibition [2] 54% | growth inhibition [4] 99%
inactive: inhibition [3] 5% | outcome [5] | outcome [6] | outcome [7] | outcome [8]

Cc1ccc(C(=O)Nc2cccc(-c3ccc(N4CCN(C)CC4)nn3)c2)cc1[N+](=O)[O-]
inactive: growth inhibition [1] 40% | inhibition [2] 32% | inhibition [3] -2% | outcome [5] | outcome [6] | outcome [7] | outcome [8]
active: growth inhibition [4] 99%

CN(C)CCCNc1ccnc2cc(Cl)ccc12
active: growth inhibition [1] 100% | growth inhibition [4] 100%
inactive: inhibition [2] 10% | inhibition [3] 4% | outcome [5] | outcome [6] | outcome [7] | outcome [8]

N#Cc1ccc(NC(=O)c2ccc(C(=O)NCCCCN3CCC(c4ccc5c(c4OCCOC4CCCCO4)CCCC5)CC3)cc2)cc1 (stereo not given)
active: growth inhibition [1] 97% | inhibition [2] 72% | growth inhibition [4] 99%
inactive: inhibition [3] -6% | outcome [5] | outcome [6] | outcome [7] | outcome [8]

NC(=O)C1CCN(Cc2cccc(-c3ccc(-c4nc5ccc(C(F)(F)F)cc5[nH]4)cc3)c2)CC1
inactive: inhibition [2] 7% | inhibition [3] 8% | outcome [5] | outcome [6] | outcome [7] | outcome [8]
active: growth inhibition [1] 94% | growth inhibition [4] 100%

Clc1ccc(NC(=NCCCCCCCN=C(Nc2ccc(Cl)cc2)Nc2ccc(Cl)cc2)Nc2ccc(Cl)cc2)cc1
inactive: inhibition [3] 0% | outcome [5] | outcome [6] | outcome [7] | outcome [8]
active: growth inhibition [1] 99% | inhibition [2] 100% | growth inhibition [4] 101%

CCOc1cc(C(=O)N[C@@H](Cc2ccccc2)[C@H](O)CNCc2cccc(OC)c2)cc(N2CCCCS2(=O)=O)c1
active: growth inhibition [1] 94% | growth inhibition [4] 97%
inactive: inhibition [2] 3% | inhibition [3] 3% | outcome [5] | outcome [6] | outcome [7] | outcome [8]

Cn1ncc2c3c(CCN4CCC(NCc5ccc6c(c5)NC(=O)CO6)CC4)c(Cl)cnc3ccc21
inactive: inhibition [2] 18% | inhibition [3] -2% | outcome [5] | outcome [6] | outcome [7] | outcome [8]
active: growth inhibition [1] 92% | growth inhibition [4] 101%

NC(CC1CC(=O)N1CC(=O)O)C(=O)O (stereo not given)
inactive: growth inhibition [1] -3% | inhibition [3] -5% | outcome [5] | outcome [6] | outcome [7] | outcome [8]
active: inhibition [2] 56% | growth inhibition [4] 95%

COc1cc(F)c2ncc(Cl)c([C@@H](O)CN3CCC(NCc4ccc5c(n4)NC(=O)CO5)CC3)c2c1
active: growth inhibition [1] 100% | growth inhibition [4] 101%
inactive: inhibition [2] 12% | inhibition [3] 1% | outcome [5] | outcome [6] | outcome [7] | outcome [8]

COc1ccc(CNCc2ccccc2)cc1-c1ccc(S(=O)(=O)NCCN2CCCC2)s1
inactive: inhibition [2] 32% | inhibition [3] 0% | outcome [5] | outcome [6] | outcome [7] | outcome [8]
active: growth inhibition [1] 62% | growth inhibition [4] 101%

O=[N+]([O-])c1ccc(Nc2nc(NCc3ccccc3)nc(NN=Cc3ccccc3[N+](=O)[O-])n2)cc1
inactive: inhibition [2] 18% | inhibition [3] -9% | outcome [5] | outcome [6] | outcome [7] | outcome [8]
active: growth inhibition [1] 99% | growth inhibition [4] 101%

CCOc1cc(C(=O)Nc2cccnc2)ccc1-c1nc2cc(Cl)c(Cl)cc2[nH]1
active: growth inhibition [1] 70% | growth inhibition [4] 100%
inactive: inhibition [2] 9% | inhibition [3] 0% | outcome [5] | outcome [6] | outcome [7] | outcome [8]

Cc1nc(C(C)Nc2nncc(-c3ccc(Cl)cc3)n2)cs1 (stereo not given)
active: growth inhibition [1] 55% | growth inhibition [4] 91%
inactive: inhibition [2] -15% | inhibition [3] -2% | outcome [5] | outcome [6] | outcome [7] | outcome [8]

CCOc1ccc(Br)cc1/C=C/C(=O)Nc1ccc(C2CCN(C)CC2)cc1
inactive: inhibition [2] 30% | inhibition [3] -2% | outcome [5] | outcome [6] | outcome [7] | outcome [8]
active: growth inhibition [1] 71% | growth inhibition [4] 100%

CC(C)NCC(O)Cn1c2ccc(Br)cc2c2cc(Br)ccc21 (stereo not given)
active: growth inhibition [1] 100% | inhibition [2] 100% | growth inhibition [4] 99%
inactive: inhibition [3] -1% | outcome [5] | outcome [6] | outcome [7] | outcome [8]

O=C(/C=C/c1ccc(Cl)c(Cl)c1)NCCCCCN1CCC(NC(=O)Nc2ccc(Cl)cc2F)CC1
inactive: growth inhibition [1] 40% | inhibition [3] -8% | outcome [5] | outcome [6] | outcome [7] | outcome [8]
active: inhibition [2] 100% | growth inhibition [4] 101%

CCc1sc(-c2cc(Cl)ccc2OC)nc1C(=O)NCCN1CCCCC1
inactive: growth inhibition [1] 28% | inhibition [2] 3% | inhibition [3] 2% | outcome [5] | outcome [6] | outcome [7] | outcome [8]
active: growth inhibition [4] 100%

CC(C)(C)NCCN(Cc1ccc(-c2ccc(C(F)(F)F)cc2)cc1)C(=O)Cn1c(CCc2cccc(F)c2F)nc(=O)c2ccccc21
active: growth inhibition [1] 68% | growth inhibition [4] 99%
inactive: inhibition [2] 46% | inhibition [3] -4% | outcome [5] | outcome [6] | outcome [7] | outcome [8]

COc1ccc(-n2nc(C)cc2C(=O)NCc2ccc(-c3c(C)noc3C)cc2)cc1
inactive: inhibition [2] 3% | inhibition [3] 3% | outcome [5] | outcome [6] | outcome [7] | outcome [8]
active: growth inhibition [1] 92% | growth inhibition [4] 101%

CCCc1cccc(C)c1OCCCON1C(N)=NC(N)=NC1(C)C
active: growth inhibition [1] 96% | inhibition [2] 57% | growth inhibition [4] 95%
inactive: inhibition [3] -2% | outcome [5] | outcome [6] | outcome [7] | outcome [8]

CN(C)c1ccc(CN2CCC(CNC(=O)c3cc(-c4cccc(F)c4)cs3)C2)cc1 (stereo not given)
inactive: growth inhibition [1] 13% | inhibition [2] 48% | inhibition [3] 0% | outcome [5] | outcome [6] | outcome [7] | outcome [8]
active: growth inhibition [4] 96%

COc1cc2nc(N3CCC(CNC(=O)c4ccc(-c5ccc(Cl)cc5)cc4)CC3)nc(N)c2cc1OC
inactive: inhibition [3] 8% | outcome [5] | outcome [6] | outcome [7] | outcome [8]
active: growth inhibition [1] 101% | inhibition [2] 99% | growth inhibition [4] 100%

Cc1cc(NC(=O)Nc2ccc(Cl)cc2F)c2ccccc2n1
inactive: inhibition [2] 10% | inhibition [3] 2% | outcome [5] | outcome [6] | outcome [7] | outcome [8]
active: growth inhibition [1] 71% | growth inhibition [4] 100%

CNC(=O)c1cnc(Nc2ccc(N3CCOCC3)cc2)nc1Nc1cccc(OC)c1
active: growth inhibition [4] 96%
inactive: growth inhibition [1] 41% | inhibition [2] 2% | inhibition [3] -2% | outcome [5] | outcome [6] | outcome [7] | outcome [8]

CCCCOC(=O)NCCCC[C@H](NC(=O)OC(C)(C)C)C(=O)N[C@H](C(=O)OC(c1ccccc1)c1ccccc1)[C@H]1O[C@@H](n2ccc(=O)[nH]c2=O)[C@@H]2OC(C)(C)O[C@@H]21
active: growth inhibition [1] 65% | growth inhibition [4] 87%
inactive: inhibition [2] 7% | inhibition [3] 4% | outcome [5] | outcome [6] | outcome [7] | outcome [8]

CC(=O)Nc1ccc(C(=O)Nc2ccc(-c3cccc(-c4nc5c(C)cccc5[nH]4)c3)cc2)cn1
active: growth inhibition [1] 74% | growth inhibition [4] 99%
inactive: inhibition [2] 36% | inhibition [3] -7% | outcome [5] | outcome [6] | outcome [7] | outcome [8]

Cc1ccc2[nH]c3ccccc3c(=O)c2c1
inactive: inhibition [2] -4% | inhibition [3] -1% | outcome [5] | outcome [6] | outcome [7] | outcome [8]
active: growth inhibition [1] 74% | growth inhibition [4] 93%

COc1cccc(C=Cc2nc(=O)c3ccccc3o2)c1OC
active: growth inhibition [1] 97% | growth inhibition [4] 97%
inactive: inhibition [2] -19% | inhibition [3] 7% | outcome [5] | outcome [6] | outcome [7] | outcome [8]

CC(=O)Nc1ncc(C(=O)Nc2ccc(-c3cccc(-c4nc5ccc(C(F)(F)F)cc5[nH]4)c3)cc2)s1
inactive: inhibition [3] 3% | outcome [5] | outcome [6] | outcome [7] | outcome [8]
active: growth inhibition [1] 92% | inhibition [2] 79% | growth inhibition [4] 101%

O=C(/C=C/c1ccc(Cl)c(Cl)c1)NCCCCCN1CC[C@H](NC(=O)/C=C/c2ccccc2)C1
active: growth inhibition [4] 93%
inactive: growth inhibition [1] 1% | inhibition [2] 10% | inhibition [3] 1% | outcome [5] | outcome [6] | outcome [7] | outcome [8]

O=C(NCCCCN1CC=C(c2ccc3c(c2OCC2CC2)CCCC3)CC1)c1ccc(-c2ccc(C(F)(F)F)cc2)cc1
inactive: inhibition [2] 25% | inhibition [3] -10% | outcome [5] | outcome [6] | outcome [7] | outcome [8]
active: growth inhibition [1] 60% | growth inhibition [4] 93%

COc1cc(C=NNc2cc(C)nc3c(OC)cccc23)cc(OC)c1OC
active: growth inhibition [4] 94%
inactive: growth inhibition [1] 49% | inhibition [2] 2% | inhibition [3] 0% | outcome [5] | outcome [6] | outcome [7] | outcome [8]

Cc1ccc(-c2ccc3c(c2)C=C(C(=O)NC2CCN(CCNC(=O)c4cccc(C(F)(F)F)c4)CC2)CCC3)cc1
active: growth inhibition [1] 56% | growth inhibition [4] 100%
inactive: inhibition [2] 25% | inhibition [3] -3% | outcome [5] | outcome [6] | outcome [7] | outcome [8]

COc1ccc(CCNc2nc(NCCc3cnc[nH]3)nc(NCc3cccc4ccccc34)n2)cc1OC
inactive: growth inhibition [1] 16% | inhibition [2] 2% | inhibition [3] 3% | outcome [5] | outcome [6] | outcome [7] | outcome [8]
active: growth inhibition [4] 98%

Cc1cc(N[C@@H](Cc2ccccc2)C(=O)Nc2ccccc2)nc(NCCN2CCCC2)n1
inactive: growth inhibition [1] -5% | inhibition [2] 8% | inhibition [3] 0% | outcome [5] | outcome [6] | outcome [7] | outcome [8]
active: growth inhibition [4] 94%

Cc1cccc2[nH]c(-c3ccc(-c4ccc(NC(=O)NCc5ccccc5)cc4)s3)nc12
inactive: growth inhibition [1] 8% | inhibition [3] 5% | outcome [5] | outcome [6] | outcome [7] | outcome [8]
active: inhibition [2] 79% | growth inhibition [4] 93%

CC(C)CNCc1ccc(-c2ccc(CNC3CCN(Cc4ccccc4)CC3)cc2)cc1
active: growth inhibition [1] 96% | growth inhibition [4] 100%
inactive: inhibition [2] 16% | inhibition [3] 4% | outcome [5] | outcome [6] | outcome [7] | outcome [8]

Cc1ccc(OC2CCN(c3ccc(C(=O)NC4CC4)cn3)CC2)cc1
inactive: inhibition [2] 11% | inhibition [3] 4% | outcome [5] | outcome [6] | outcome [7] | outcome [8]
active: growth inhibition [1] 75% | growth inhibition [4] 87%
